# Test results as given in PubChem BioAssay (NCATS).
# Inconclusive results are not listed. Where a call stands in place of a potency, no number is given. Unmarked numbers belong to inactive results. Calls of active or inactive are those of the source. Calls follow the shape of the dose curve; as a rule, active = well fitted cell-killing curve with a large enough effect; inconclusive = small, poorly fitted or top-dose-only effect, or effect the other way; inactive = flat fitted curve, though single readings scatter.
# Test system: PA-1
# Test: Primary qHTS to identify gynecologic anti-cancer compounds using libraries of approved drugs and bioactive compounds (AID 1345084); also: nearly all actives have a fitted effect of over 55% in size
# Settings: Gynecologic cancer cell panel viability, ATPlite luminescence, 48 h; series mostly up to 57.5 µM
# Procedure, shortened: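 Cytotoxicity screen measuring ATP content by luciferase luminescence. Each compound is applied at five concentrations for 48 h at 37 C with 5% CO2.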
Compound,Potency,"activity change, negative = cytotoxicity"
CC(=O)C12OC(C)(C)OC1CC1C3CCC4=CC(=O)C=CC4(C)C3(F)C(O)CC12C (centres undefined),inactive,
COC(=O)C1=CO[C@@H](O[C@@H]2O[C@H](CO[C@@H]3O[C@H](COC(=O)/C=C/c4cc(OC)c(O)c(OC)c4)[C@@H](O)[C@H](O)[C@H]3O)[C@@H](O)[C@H](O)[C@H]2O)[C@@H]2C(CO)=CC[C@H]12,inactive,
CC1=C2C3OC(=O)C(C)C3(O)CCC2(C)CCC1O (centres undefined),inactive,
COc1ccccc1Oc1ccc(N(Cc2cccnc2)S(=O)(=O)CC(F)(F)F)cc1,inactive,
O=C(/C=C/c1ccc(O)cc1)N[C@@H](Cc1ccc(O)cc1)C(=O)O,inactive,
CC1=C(C)C(=O)OC(C(C)C2CCC3C4C5OC5C5(O)CC(OC6OC(CO)C(OC7OC(C)C(O)C(O)C7O)C(O)C6O)CC(O)C5(C)C4CCC23C)C1 (centres undefined),inactive,
C=C[C@H]1CN2CC[C@H]1C[C@@H]2C(O)c1ccnc2ccc(OC)cc12 (some centres undefined),inactive,
C=C[C@H]1C(O[C@@H]2O[C@H](CO)[C@@H](O)[C@H](O)[C@H]2O)OC=C2C(=O)N3CCc4c([nH]c5ccccc45)C3CC21 (some centres undefined),inactive,
O=C(O)/C=C/c1ccc(O)c(O[C@@H]2O[C@H](CO)[C@@H](O)[C@H](O)[C@H]2O)c1,inactive,
C=C(C(=O)O)C1CC(O)C2(C)CCCC(=C)C2C1 (centres undefined),inactive,
CC1CCC2(C(=O)O)CCC3(C)C(=CCC4C5(C)CCC(OC(=O)/C=C/c6ccccc6)C(C)(C)C5CCC43C)C2C1C (centres undefined),inactive,
C=C[C@H]1[C@H](O[C@@H]2O[C@H](CO)[C@@H](O)[C@H](O)[C@H]2O)OC=C(C(=O)OC)[C@H]1CC(=O)O,inactive,
CNC12CC3C[C@@](C)(C1)C[C@](C)(C3)C2,inactive,
COc1cccc2cc3c(c(O[C@@H]4O[C@H](CO[C@@H]5O[C@H](CO)[C@@H](O)[C@H](O)[C@H]5O)[C@@H](O)[C@H](O)[C@H]4O)c12)C(C)OC3=O (some centres undefined),inactive,
C/C(=C\CC[C@@H](C)[C@H]1CC(O)[C@@]2(C)C3CC[C@H]4C(C)(C)[C@@H](OC5OCC(O)C(O)C5OC5OC(CO)C(O)C(O)C5O)CC[C@@]45C[C@@]35CC(O)[C@]12C)C(=O)O (some centres undefined),inactive,
Cc1ccc(NC(=O)C(=O)NC2CC(C)(C)NC(C)(C)C2)cc1,inactive,
C=CC(C)(C)C12C=C(OC)C(=O)N3C(C(C)C)C(=O)NC31N(OC)c1ccccc12 (centres undefined),inactive,
O=S(=O)(NC1CCC(c2cc(F)ccc2F)(S(=O)(=O)c2ccc(Cl)cc2)CC1)C(F)(F)F (centres undefined),inactive,
CC(C)=CCC[C@](C)(O[C@@H]1O[C@H](CO)[C@@H](O)[C@H](O)[C@H]1O)[C@H]1CC[C@]2(C)[C@@H]1[C@H](O)CC1[C@@]3(C)CC[C@H](O)C(C)(C)C3[C@@H](O[C@@H]3O[C@H](CO)[C@@H](O)[C@H](O)[C@H]3O[C@@H]3OC[C@@H](O)[C@H](O)[C@H]3O)C[C@]12C (some centres undefined),,2.46% [at 11.6 µM]
CC(=O)OC1CC2(C)C3=CCC4(C)C5C(O)C(O)C(C(C)C)C5(C)CCC4(C)C3CCC2C(C)(C)C1OC1OC(CO)C(O)C(O)C1O (centres undefined),inactive,

Compound,Potency,"activity change, negative = cytotoxicity"
CC1(C)CCCC2(C)C1CC(=O)C13CC(CCC12)C(O)(CO)C3 (centres undefined),inactive,
CC1=CC(=O)C2(OC3OC(C)C(O)C(OC(=O)/C=C/c4ccccc4)C3O)C=COC(OC3OC(CO)C(O)C(O)C3O)C12 (centres undefined),inactive,
C=C(CO)C12OC1C1(C)C(=CC2=O)C(O)C(O)CC1C (centres undefined),inactive,
O=C(CCc1ccccc1)N1CCC(O)(Cn2cnc3cc(Cl)ccc3c2=O)CC1,inactive,
C=CC(C)(O)CC[C@H]1C(=C)CCC2[C@](C)(C(=O)O)CCC[C@@]21C (some centres undefined),inactive,
C=C1[C@H](OC(C)=O)[C@H]2[C@@H](OC(C)=O)[C@](C)(OC(C)=O)C[C@]2(OC(C)=O)C(=O)[C@H](C)/C=C/C(C)(C)C(=O)[C@H](OC(=O)C(C)CC)[C@H]1OC(C)=O (some centres undefined),inactive,
C=C(C(=O)O)C1CCC2(C)CCC(O)C(C)(O)C2C1 (centres undefined),inactive,
C[C@@H]1O[C@@H](OC[C@H]2O[C@@H](OC(CCCCc3ccc(O)cc3)CCc3ccc(O)cc3)[C@H](O)[C@@H](O)[C@@H]2O)[C@H](O)[C@H](O)[C@H]1O (some centres undefined),inactive,
COC(=O)c1ccc(OC(CO)C(O)c2ccc(O)c(OC)c2)c(OC)c1 (centres undefined),inactive,
C/C1=C\C[C@]2(C)C(=O)C(O)=C([C@H](C)CO)[C@H]2C/C=C(\C)[C@@H](O)CC/C(C)=C/CC1,inactive,
C=C(C)C1CCC2(C(=O)O)CCC3(C(=O)O)C(CCC4C5(C)CCC(O)C(C)(C(=O)O)C5CCC43C)C12 (centres undefined),inactive,
O=C(Nc1ccccc1-c1cn2c(CN3CCNCC3)csc2n1)c1ccc2ccccc2n1,inactive,
COc1c2c(c(CO)c3c1C(=O)OC3)OC1(C)CCC3(O)C(C)(C)OC(=O)CCC3(C)C1C2 (centres undefined),inactive,
CC(C)C(N)C(=O)OCCOCn1cnc2c(=O)[nH]c(N)nc21 (centres undefined),inactive,
O=C(Nc1ccc(S(=O)(=O)Nc2nccs2)cc1)C(c1ccccc1)c1ccccc1,inactive,
CN=C(N)NCCCCC/C=C(/C)CC(C)C1OC(=O)C(C)C(O)/C=C/C(C)C(O)CC(O)C(C)C(O)CCC(C)C(O)CC2(O)OC(CC(OC(=O)CC(=O)O)CC(O)CC(O)C(C)C(O)/C(C)=C/CCC1C)CC(O)C2O (centres undefined),,16.3% [at 11.6 µM]
CCOCCn1nc(CC)c2nc(N3CCC(C(=O)O)CC3)nc(Nc3cc(C)ccn3)c21,inactive,
CC1OC(OC2C(CO)OC(OCC3OC(OC(=O)C45CCC(C)(C)CC4C4=CCC6C7(C)CCC(OC8OC(CO)C(O)C(OC9OC(CO)C(O)C(O)C9O)C8O)C(C)(C)C7CCC6(C)C4(C)CC5)C(O)C(O)C3O)C(O)C2O)C(O)C(O)C1OC1OC(CO)C(O)C(O)C1O (centres undefined),,2.62% [at 6.55 µM]
O=c1[nH]ccc2cc(OC3CCNCC3)ccc12,inactive,
